PubChem BioAssay AID540364 (The Scripps Research Institute Molecular Screening Center, 2011)
The whole screen tested about 360,000 compounds, of which about 2,000 (0.56%) were called active. This excerpt belongs to a sample that is enriched for actives. Values without a mark were called inactive.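 How the source made its calls: active means activation above the average of all compounds screened plus 3 SD, cutoff fixed separately per campaign (cut at about 7.5% in these data); inactive means the rest.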

experiment: FXN promoter activators, primary screen, cell-based, luciferase luminescence, HEK293 lucGAA850 (AID 540364); details: HEK293 lucGAA850 FXN promoter luciferase reporter, 24 h; at 6 µM; hits give high values; percent of 10 µM SAHA response;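 further: 0% = DMSO wells and 100% = 10 µM SAHA wells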

Row | SMILES | activation
1 | CCOC(=O)C1CCN(C(=O)c2ccc3c(=O)n4nc(Nc5ccccc5CC)sc4nc3c2)CC1 | 0.72%
2 | Nc1nc(NCCCN2CCOCC2)nc(Nc2ccccc2)c1[N+](=O)[O-] | 0.67%
3 | Cc1cccc(N2C(=O)N3[C@H](c4ccc(F)cc4)[C@@H]4C(=O)N(C5CCCCC5)C(=O)[C@@H]4[C@]3(Cc3ccccc3)C2=O)c1 | 5.49%
4 | COc1ccccc1N(CC(=O)Nc1ccc(C)cc1Cl)S(=O)(=O)c1cccs1 | 0.98%
5 | CCSC1(SCC)N=C(N)C2(C#N)C(c3ccccc3)NC(C)=CC12C#N (stereo not given) | -1.4%
6 | COc1ccccc1-c1nnc(SCC(=O)N2CC(C)CC(C)C2)o1 (stereo not given) | 3.31%
7 | COC(=O)[C@]1(Cc2ccccc2)N[C@H](CN(C)S(=O)(=O)c2ccc(F)cc2)[C@@H]2C(=O)N(Cc3ccccc3)C(=O)[C@@H]21 | -3.95%
8 | Cc1ccc(CC2(C)C(=O)Nc3ccc(OC(F)(F)F)cc32)cc1 (stereo not given) | -1%
9 | COc1ccc(-c2csc(Cc3nc(O)cs3)n2)cc1 | 21.7% (active)
10 | CC(=O)Nc1cccc(-c2nc3ccccc3s2)c1C | 1.28%
11 | CC(Sc1nc2c([nH]c3ccccc32)c(=O)n1C)c1ccccc1 (stereo not given) | 13.8% (active)
12 | CN(C)S(=O)(=O)c1ccc2oc(SCC(=O)Nc3ccccc3F)nc2c1 | 7.74% (active)
13 | CN(CCc1ccccn1)C(=O)CCC1CCCN(Cc2ccccc2OC(F)F)C1 (stereo not given) | 0.65%
14 | O=C1[C@H]2[C@@H](c3ccc(F)cc3)N3C(=O)N(c4ccc(C(F)(F)F)cc4)C(=O)[C@@]3(Cc3ccccc3)[C@H]2C(=O)N1C1CCCCC1 | 7.65% (active)
15 | CCN(CC)CCNC(=O)c1sc2ncn(CC(=O)Nc3ccc(C)c(Cl)c3)c(=O)c2c1C | 0.29%
16 | CCOC(=O)N1CCC(c2cc(=O)n(-c3ccccc3)[nH]2)CC1 | 1.97%
17 | CN(Cc1ccccc1)C(=O)C1CCCN(c2ncnc3c2nc2n3CCCCC2)C1 (stereo not given) | 1.56%
18 | CC(C)Oc1ccc(C(CC(=O)N2CCOCC2)C(C)C)cc1 (stereo not given) | 2.86%
19 | Cc1ccc(S(=O)(=O)N(CC(=O)N/N=C/c2ccc(F)cc2)c2cccc3cccnc23)cc1 | -4.8%
20 | O=C(N/N=C\c1cc2c(cc1Cl)OCO2)c1ccc(Br)s1 | 1.53%

Row | SMILES | activation
21 | COc1ccc(-n2nc(C(=O)NCC(=O)Nc3cccc(C)n3)c3ccccc3c2=O)cc1 | -0.56%
22 | COC(=O)C1CCN(CC(N)=O)CC1 | -1.4%
23 | Cc1ccccc1Nc1c([N+](=O)[O-])ccc2nonc12 | 8.33% (active)
24 | CN(C)CCNC(=O)c1cccc(-c2cnc3c(NC=O)cc(-c4cccc(C(F)(F)F)c4)cn23)c1 | -0.71%
25 | O=C1N=C(N2CCc3ccccc3C2)S/C1=C\c1ccc(O)cc1 | -0.01%
26 | CCCNC(=O)c1cc(C2CCCCN2S(=O)(=O)c2ccc(C#N)cc2)on1 (stereo not given) | 1.65%
27 | CC1(C(=O)N/N=C/c2cc3c(cc2Br)OCO3)CC1(Br)Br (stereo not given) | 8.27% (active)
28 | O=C(NC1CCCCCCC1)c1cccs1 | 1.55%
29 | CC(C)c1ccc(NC2CCCN(C(=O)c3ccncc3)C2)cc1 (stereo not given) | 3.59%
30 | COc1ccc(N(CCC#N)S(=O)(=O)c2ccc(Cl)cc2)cc1 | 9.52% (active)
31 | Cc1ccc(C(=O)NNc2ncnc3ccccc23)cc1 | 7.73% (active)
32 | Cc1noc(C)c1-c1ccc2ncnc(NC(C)c3ccco3)c2c1 (stereo not given) | 10.2% (active)
33 | Cn1cc(S(=O)(=O)Nc2ccc(Cl)cc2Cl)c(=O)n(C)c1=O | 1.45%
34 | COc1ccccc1-c1nc(C(F)(F)F)c(OC)o1 | 0.69%
35 | COc1ccc(OCc2cc(C(=O)NCC3(C)COC3)no2)c(Cl)c1 | 4.24%
36 | O=[N+]([O-])c1ccccc1OCCCCN1CCCCC1 | 1.12%
37 | CCCCN(CC(=O)NC(C)(C)C)C(=O)C(=O)Nc1ccc2c(c1)OCCO2 | 0.41%
38 | CN(CC(=O)NCc1cccnc1)S(=O)(=O)c1cc(Cl)ccc1Cl | -2.15%
39 | COc1ccc(Cl)cc1NC(=O)CN(C)C(=O)c1cc2ccccc2cc1OC | 0.89%
40 | O=C(CN(c1cc(C(F)(F)F)ccc1Cl)S(=O)(=O)c1ccccc1)NCc1cccnc1 | 8.32% (active)

Row | SMILES | activation
41 | Cc1ccc2nsnc2c1NC(=O)c1ccccc1[N+](=O)[O-] | 3.24%
42 | Cc1ccc(-c2nnc(-n3nnc4ccccc43)c3ccccc23)cc1 | 3.17%
43 | C[C@H]([C@@H](O)[C@@H](O)[C@@H](C)C(C)(C)C)[C@H]1CC[C@H]2C3CC[C@H]4C[C@H](OS(=O)(=O)O)[C@@H](OS(=O)(=O)O)C[C@]4(C)[C@H]3CC[C@]12C (stereo not given in full) | -1.51%
44 | N#CCSc1nc2ccc(N3CCOCC3)cc2c(=O)n1CCc1ccccc1 | -2.84%
45 | O=C(N[C@H]1C/C=C\C(c2cccc(F)c2)N(Cc2ccccc2)C(=O)C1)OCC1c2ccccc2-c2ccccc21 (stereo not given in full) | -2.16%
46 | O=C(COc1ccc(Cl)cc1)NCCS(=O)(=O)N1CCN(c2ccc(F)cc2)CC1 | -2.02%
47 | CCNC(=O)N(CC)C[C@H]1N[C@@](CC)(C(=O)OC)[C@H]2C(=O)N(Cc3ccccc3)C(=O)[C@@H]12 | 0.95%
48 | Cc1oc2c(F)c(F)c(F)c(F)c2c1S(=O)(=O)Nc1cccc(C(F)(F)F)c1 | -1.14%
49 | Cc1ccc(-c2cc(C(=O)N/N=C/C=C/c3ccccc3)n[nH]2)o1 | 1.11%
50 | Cn1c(=NC(=O)c2ccc3c(c2)OCCO3)sc2cc(S(C)(=O)=O)ccc21 | -0.86%
51 | Cc1ccc(C(NC(=O)C2CCN(CCOc3ccc(Cl)cc3Cl)CC2)c2ccccn2)cc1 (stereo not given) | 1.16%
52 | Cc1nc(-c2ccc(F)cc2)c(CC(=O)N2CCN(S(=O)(=O)c3ccc(F)cc3)CC2)s1 | 1.58%
53 | CC1(C(=O)NCc2cccc3ccccc23)CCN1Cc1ccc(-c2ccccc2)o1 (stereo not given) | 10% (active)
54 | CCC1(CC)C(=O)C2=C3C1[C@H](C(=O)OC)C=C(C(=O)OC)C[C@H]3[C@H]1C(=O)N(Cc3ccccc3)C(=O)[C@H]1[C@H]2C (stereo not given in full) | -4.42%
55 | Cc1ccc(-c2c3c(=O)n(C)c(=O)n(C)c3cn2-n2cnnc2)cc1 | 10.3% (active)
56 | Cc1cc(C)nc(SC(C)C(=O)N/N=C/c2cccs2)n1 (stereo not given) | -1.1%
57 | Cc1ccc2cc(/C=N/NC(=O)[C@@H]3CCCN3)c(Cl)nc2c1 | 0.79%
58 | CCn1c(CC(=O)Nc2ccccc2C)nnc1SCC(=O)NC1=NCCS1 | -0.89%
59 | NC(=O)NCCCC(=O)O | 1.1%
60 | COCCC(=O)Nc1ccc2c(c1)CN(C(=O)CCOC)CC2 | 0.49%
